# aDG glyco act: increases alpha dystroglycan glycosylation. Pro5-aDG cells, alpha-DG glycosylation AlphaScreen (IIH6); 0% Pro5, 100% B10-LARGE cell signal. activation, % at 10 µM. actives 0.22% (n = 360,000). AID 624168;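 active means activation of at least 8% versus controls, or a plate z-score of at least 8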;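 further: Pro5 are CHO cells carrying HIG-tagged alpha-DG that lacks glycosylation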
# H9c2 protect: modulators protecting cardiomyocytes from myocardial damage. H9c2 cardiomyocytes, H2O2 injury protection, ATPLite, 2 h. protection from H2O2 cell death, % at 20 µM. actives 0.63% (n = 360,000). AID 588492;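 active means compounds giving at least 50% protection of heart cells from peroxide-induced death in the single-dose screen, raw or plate-pattern-corrected value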
# MPTP block: blocks calcium-induced mitochondrial swelling | isolated mouse mitochondria, Ca2+ swelling absorbance, 30 min | inhibition, % at 10 µM | actives 1.4% (n = 360,000);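 active means inhibition of 50% or more, scaled per plate between neutral and stimulator controls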
# FAS-TE inh: blocks the thioesterase domain of human fatty acid synthase | P49327 | recombinant FAS-TE, OMFH fluorogenic substrate, fluorescence endpoint | inhibition, % at 15 µM | actives 0.67% (n = 360,000) | AID 602261;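 active means compounds whose normalised, plate-corrected inhibition of enzyme fluorescence in the single-dose primary screen is 50% or more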
# Mot1-301 SUMO: blocks SUMOylation pathway, rescuing yeast Mot1-301 growth. S. cerevisiae Mot1-301 growth rescue, ATP luminescence, 38.5C; percent above DMSO median, 100 means doubled. growth rescue, % at 18.8 µM. actives 1% (n = 320,000);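 active means every valid replicate shows activation above 250% relative to neutral control wells; inactive means the rest, any valid replicate at or below 250%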
# CR mimetic SO: yeast age-related superoxide inhibition as caloric restriction mimetic; S. cerevisiae aged cells, superoxide DHE fluorescence; active compounds read low; superoxide response (% of plate mean), % at 10 µM; actives 0.18% (n = 330,000); AID 2690;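 active means superoxide response under a set limit, about three screen SD below normal, cut at about 65% in these data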;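 further: yeast aged for seven days with compound at 30 °C before DHE staining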
# Rh123 counter: membrane potential counter-screen of mitochondrial pore inhibitors | shares compounds with MPTP block | isolated mitochondria, Rhodamine 123 fluorescence | inhibition, % at 10 µM | actives 78% (n = 5,000) | AID 624504; in the data active means inhibition above about 22%
# MPTP abs DR: MPTP inhibition, dose response swelling confirmation | AID 651561 | isolated mitochondria swelling, absorbance | IC50, µM | shares compounds with MPTP block | actives 58% (n = 780); in the data active means IC50 below about 20 µM
# MPTP counter DR: counter-screen for mitochondrial permeability transition pore inhibitors, dose response. shares compounds with MPTP block. isolated mitochondria counterscreen, fluorescence read-out. IC50, µM. actives 49% (n = 780). AID 651564; in the data active means IC50 below about 80 µM
# Hits are given with their value; n = inactive; x = no result shown; ! = a repeat was not active. Hits are enriched below; roughly 3.8% of the tested compounds scored in any of these assays.
SMILES,aDG glyco act,H9c2 protect,MPTP block,FAS-TE inh,Mot1-301 SUMO,CR mimetic SO,Rh123 counter,others
COc1ccc(NC(=O)CSc2ccccn2)cc1,n,n,n,n,n,n,x,
CCN1CCN(c2cc(C)c3cc(NC(=S)N4CCN(c5ccccc5)CC4)ccc3n2)CC1,n,n,n,n,n,n,x,
CC1=C([N+](=O)[O-])C(c2cccc(Br)c2)C2=C(N1)c1ccccc1C2=O (stereo not given),n,n,85.0,n,n,n,58.5,
CCCCn1nnnc1C(c1cccc2ccccc12)N1CCN(C/C=C/c2ccccc2)CC1 (stereo not given),n,n,n,n,x,x,x,
COC(=O)c1ccc(Cl)c(NC(=O)NC23CC4CC(CC(C4)C2)C3)c1,n,n,94.2,n,n,n,82.5,
O=C(Nc1cccc(Cl)c1)c1ccc(F)c(S(=O)(=O)NCc2ccc3c(c2)OCO3)c1,n,n,50.8,n,n,n,65.7,
COc1ccccc1N1CCN(C(=O)CSc2nc3ncnc(N)c3[nH]2)CC1,n,n,n,n,n,n,x,
CCOc1ccc(C(=O)Nc2sc3c(c2C(=O)OC)CC(C)(C)NC3(C)C)cc1,n,n,85,n,n,n,n,MPTP abs DR=20;MPTP counter DR=n
O=c1oc2ccc3ccccc3c2cc1-c1nnc(-c2cccs2)o1,n,n,n,n,x,n,x,
C[C@@H]1CN([C@@H](C)CO)S(=O)(=O)c2ccc(Br)cc2O[C@H]1CN(C)C(=O)c1cccc(F)c1,n,n,n,n,x,x,x,
CSc1c(CC(=O)Nc2ccc(F)cc2)n(Cc2ccccc2)c2ccccc12,n,n,81.3,n,n,n,66.9,
CNCCCC1Sc2ccccc2Oc2ccccc21 (stereo not given),n,n,79,n,n,n,n,MPTP abs DR=5.1;MPTP counter DR=n
CCC(C)c1ccccc1NC(=O)CN(C)CCOc1ccc(Cl)cc1 (stereo not given),n,n,n,n,n,n,x,
Cc1cccc(OC(C)C(=O)Nc2cc(Cl)ccc2-n2cncn2)c1 (stereo not given),n,n,n,n,n,n,x,
O=C(Nc1ccccc1F)Nc1ccc([N+](=O)[O-])cc1Cl,n,n,89.5,n,n,n,92.2,
CCCCNC(=O)C1(C)CCN1C(=O)c1ccc(C)c(F)c1 (stereo not given),n,n,n,n,x,x,x,
Cc1cc(C)c2sc(N(CCCN(C)C)C(=O)c3ccc(S(=O)(=O)N4CCCc5ccccc54)cc3)nc2c1,n,n,64,n,n,n,n,
Cc1ccc2nc(N(CCCN(C)C)C(=O)c3ccc(S(=O)(=O)N4CCc5ccccc5C4)cc3)sc2c1,n,n,n,n,n,n,x,
COCC1CCCN(C(=O)c2cc(COc3ccc4ncccc4c3)on2)C1 (stereo not given),n,n,95.1,n,n,n,96.9,
CCCCN1C(=O)c2ccc(C(=O)Nc3ccc(C)c(S(=O)(=O)N(C)C)c3)cc2C1=O,n,n,68.8,n,n,n,68.6,
Cc1nc2ccccn2c1C(=O)CSc1ccc(Cl)cc1Cl,n,n,72.3,n,n,n,n,
COc1ccccc1-c1nc2s/c(=C\c3cccs3)c(=O)n2n1,n,n,n,n,n,n,x,
c1ccc(Nc2nc(NCc3ccco3)c3ccccc3n2)cc1,n,n,76.2,n,n,n,91.2,
COc1cccc(CNCC(O)COc2ccc(C(=O)c3ccccc3)cc2)c1 (stereo not given),n,n,83.8,n,n,n,n,MPTP abs DR=n;MPTP counter DR=50.5
CC(C)OC(=O)c1cc(NC(=S)Nc2ccc([N+](=O)[O-])cc2)cc(C(=O)OC(C)C)c1,n,n,97.4,n,n,n,99.6,
SMILES,aDG glyco act,H9c2 protect,MPTP block,FAS-TE inh,Mot1-301 SUMO,CR mimetic SO,Rh123 counter,others
COc1ccc(NC(=O)COC(=O)Cn2cnc3ccccc32)cc1,n,n,n,n,n,n,x,
Cc1cc(C)c2oc(C(=O)Nc3ccc(S(=O)(=O)N4CCC(C)CC4)cc3)cc(=O)c2c1,n,n,59.6,n,n,n,n,MPTP abs DR=n;MPTP counter DR=n
O=C(CSc1ncn[nH]1)c1cc2ccccc2o1,n,n,n,n,n,n,x,
FC(F)(F)c1ccccc1Cc1c(C2CCCCC2)nc2c3ccccc3ccn12,n,n,n,n,x,x,x,
CCNC(=O)C1(C)CCN(C(=O)c2ccc(-c3ccccc3)cc2)C1 (stereo not given),n,n,n,n,x,x,x,
Cc1ccc(-c2csc(N3CCC(NS(=O)(=O)c4ccc5c(c4)OCCO5)CC3)n2)cc1,n,n,95.1,n,n,n,95.3,
O=[N+]([O-])c1cccc(-c2ccc(CN3CCCCC3)o2)c1,n,n,n,n,n,n,x,
COc1ccc(CCNCC(O)COc2ccc(OC)cc2C(C)(C)C)cc1 (stereo not given),n,n,80,n,n,n,n,MPTP abs DR=6.2;MPTP counter DR=41
Cc1ccc(NC(=S)NC(C)CCc2ccccc2)cc1C (stereo not given),n,n,85.5,n,n,n,97.2,
C=CCNCCCOc1ccc(C)cc1Br,n,n,81.1,n,n,n,n,MPTP abs DR=15.5;MPTP counter DR=n
Cc1csc2ncnc(N3CCN(C(=S)Nc4ccc(F)cc4F)CC3)c12,n,n,82.5,n,n,n,74.6,
CC(=O)c1ccc(Nc2nc3ccccc3nc2NS(=O)(=O)c2cccs2)cc1,n,n,82.9,n,n,n,31.7,
CC1CCCCC1NC(=O)Cn1cc([N+](=O)[O-])ccc1=O (stereo not given),n,n,n,n,n,n,x,
O=C1C=C(c2ccccc2)C(=O)N1Nc1ccccc1,n,n,n,n,n,n,x,
Cc1ccc(C(=O)NNC(=O)CCCN2C(=O)/C(=C/c3ccccc3Cl)SC2=S)cc1,n,n,n,n,n,n,x,
CCOC(=O)C1=C(COC(=O)C2CC(=O)N(c3ccc(C)cc3)C2)NC(=O)NC1C (stereo not given),n,n,n,n,n,n,x,
CCN1CCN(Cc2ccc(NC(=O)c3ccc(C)c(NC(=O)C(=O)c4c[nH]c5ccccc45)c3)cc2C(F)(F)F)CC1,n,n,94!,n,n,n,n,
c1ccc(COc2ccc(OCCCNC3CCCC3)cc2)cc1,n,n,90,n,n,n,n,MPTP abs DR=3.1;MPTP counter DR=43
CCN(CC)c1c(C)nc2ccc(C(=O)N3CCN(C(=O)c4ccco4)CC3)cn12,n,n,n,n,x,x,x,
CCCCNC(=S)N(C)/N=C/c1ccc(F)cc1,n,n,n,n,n,n,x,

# Compound activity deposited in PubChem by several laboratories.
